Laboratory results published in paper PMC7862700, “An all-to-all approach to the identification of sequence-specific readers for epigenetic DNA modifications on cytosine”.

How the values were obtained:
Assay in all cases: DAPPL (digital affinity profiling via proximity ligation, sequencing); 10 mM Tris-HCl pH 7.5, 50 mM NaCl, 1 mM DTT, 4% glycerol, room temperature, 30 min; GST-TFs on glutathione beads, 16-mer random dsDNA library, 0.1% formaldehyde crosslink after washing; high values mean tight binding
FEV = target: T1, FEV (Homo sapiens, UniProt Q99581 1-238); conditions: protein: recombinant; tags: N-terminal GST; dsDNA, one strand shown
T1 sequence: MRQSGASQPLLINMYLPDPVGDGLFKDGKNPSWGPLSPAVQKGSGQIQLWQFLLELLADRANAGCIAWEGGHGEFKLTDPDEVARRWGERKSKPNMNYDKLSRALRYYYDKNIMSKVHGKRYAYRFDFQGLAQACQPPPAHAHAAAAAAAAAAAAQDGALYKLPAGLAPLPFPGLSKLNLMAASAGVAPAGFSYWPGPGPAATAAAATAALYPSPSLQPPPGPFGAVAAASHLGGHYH
Method in brief: (§1)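 Pools of DNA-barcoded human transcription factors, expressed in yeast as GST fusions on glutathione beads and combined with a tag-only sample, were incubated with 200 nmole of a 16-mer random double-stranded DNA library. Incubation took 30 min at room temperature in Tris/NaCl/DTT/glycerol buffer and was followed by washing, 0.1% formaldehyde crosslinking, proximity ligation (BsaI/T4 ligase, 1 h, 37 °C), PCR amplification and sequencing on an Illumina NextSeq500. Binding signal is the ratio of a hexamer's read frequency for a factor to its frequency for the tag-only sample.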

ETV5 = ETV5 (Homo sapiens, UniProt P41161 1-510); conditions: protein: recombinant; tags: N-terminal GST; dsDNA, one strand shown
ETV5, sequence (P41161 whole entry): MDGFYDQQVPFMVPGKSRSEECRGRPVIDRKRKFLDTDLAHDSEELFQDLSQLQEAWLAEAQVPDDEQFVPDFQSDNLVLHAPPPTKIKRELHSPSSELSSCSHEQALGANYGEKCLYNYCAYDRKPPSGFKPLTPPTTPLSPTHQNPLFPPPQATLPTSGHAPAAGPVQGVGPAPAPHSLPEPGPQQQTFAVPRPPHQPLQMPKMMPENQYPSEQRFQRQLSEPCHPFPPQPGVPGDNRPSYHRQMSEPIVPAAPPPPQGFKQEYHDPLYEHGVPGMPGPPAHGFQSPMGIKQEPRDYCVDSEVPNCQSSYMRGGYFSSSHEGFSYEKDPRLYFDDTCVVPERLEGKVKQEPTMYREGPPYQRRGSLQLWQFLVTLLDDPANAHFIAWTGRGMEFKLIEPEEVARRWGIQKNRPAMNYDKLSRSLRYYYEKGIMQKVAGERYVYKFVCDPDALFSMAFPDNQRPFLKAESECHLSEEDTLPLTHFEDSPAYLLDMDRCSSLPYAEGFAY
Method in brief: as §1

HSF1 = HSF1 (Homo sapiens, UniProt Q00613 1-529); conditions: protein: recombinant; tags: N-terminal GST; chain copies: 3; dsDNA, one strand shown
HSF1, sequence (Q00613 whole entry): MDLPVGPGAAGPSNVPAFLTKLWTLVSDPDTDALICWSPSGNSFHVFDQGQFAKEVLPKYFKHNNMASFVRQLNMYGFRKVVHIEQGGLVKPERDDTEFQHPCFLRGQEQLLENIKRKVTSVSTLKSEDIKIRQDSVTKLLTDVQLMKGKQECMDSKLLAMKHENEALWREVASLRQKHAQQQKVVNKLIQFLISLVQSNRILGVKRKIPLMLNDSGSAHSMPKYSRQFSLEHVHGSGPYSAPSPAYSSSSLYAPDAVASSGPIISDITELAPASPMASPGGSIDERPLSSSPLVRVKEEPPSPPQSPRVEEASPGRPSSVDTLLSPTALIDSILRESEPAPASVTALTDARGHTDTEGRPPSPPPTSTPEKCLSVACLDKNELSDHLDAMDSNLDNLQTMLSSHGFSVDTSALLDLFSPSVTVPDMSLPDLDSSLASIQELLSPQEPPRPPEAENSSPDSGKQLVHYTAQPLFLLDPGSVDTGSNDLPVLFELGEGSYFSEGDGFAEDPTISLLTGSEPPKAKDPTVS
Method in brief: as §1

SPIC = target: T2, SPIC (Homo sapiens, UniProt Q8N5J4 1-248); conditions: protein: recombinant; tags: N-terminal GST; dsDNA, one strand shown
T2 sequence: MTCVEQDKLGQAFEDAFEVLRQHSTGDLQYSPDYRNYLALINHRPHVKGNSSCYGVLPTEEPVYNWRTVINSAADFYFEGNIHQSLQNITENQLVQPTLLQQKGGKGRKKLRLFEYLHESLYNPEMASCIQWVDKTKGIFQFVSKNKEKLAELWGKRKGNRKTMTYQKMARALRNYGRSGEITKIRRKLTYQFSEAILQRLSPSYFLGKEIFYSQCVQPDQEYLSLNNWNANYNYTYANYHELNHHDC
Method in brief: as §1

ELF4 = ELF4 (Homo sapiens, UniProt Q99607 1-663); conditions: protein: recombinant; tags: N-terminal GST; dsDNA, one strand shown
ELF4, sequence (Q99607 whole entry): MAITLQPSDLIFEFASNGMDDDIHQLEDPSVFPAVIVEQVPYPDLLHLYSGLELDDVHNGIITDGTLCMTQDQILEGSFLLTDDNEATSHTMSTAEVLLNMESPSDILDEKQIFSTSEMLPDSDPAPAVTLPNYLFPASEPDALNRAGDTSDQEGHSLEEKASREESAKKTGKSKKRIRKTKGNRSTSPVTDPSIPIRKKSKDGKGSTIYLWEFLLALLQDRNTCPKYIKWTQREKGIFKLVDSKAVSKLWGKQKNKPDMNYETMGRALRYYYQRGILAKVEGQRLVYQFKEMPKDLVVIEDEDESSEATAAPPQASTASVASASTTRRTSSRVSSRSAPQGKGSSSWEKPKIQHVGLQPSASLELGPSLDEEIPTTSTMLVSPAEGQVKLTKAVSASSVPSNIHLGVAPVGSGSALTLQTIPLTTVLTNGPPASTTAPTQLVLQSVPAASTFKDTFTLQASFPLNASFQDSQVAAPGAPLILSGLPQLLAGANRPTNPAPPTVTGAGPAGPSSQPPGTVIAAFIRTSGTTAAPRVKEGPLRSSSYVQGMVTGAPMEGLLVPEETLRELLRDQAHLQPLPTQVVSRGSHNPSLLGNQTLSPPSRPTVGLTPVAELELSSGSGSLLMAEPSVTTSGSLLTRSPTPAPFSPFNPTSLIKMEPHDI
Method in brief: as §1

ELK4 = target: T3, ELK4 (Homo sapiens, UniProt P28324-2 1-405); conditions: protein: recombinant; tags: N-terminal GST; dsDNA, one strand shown
T3 sequence: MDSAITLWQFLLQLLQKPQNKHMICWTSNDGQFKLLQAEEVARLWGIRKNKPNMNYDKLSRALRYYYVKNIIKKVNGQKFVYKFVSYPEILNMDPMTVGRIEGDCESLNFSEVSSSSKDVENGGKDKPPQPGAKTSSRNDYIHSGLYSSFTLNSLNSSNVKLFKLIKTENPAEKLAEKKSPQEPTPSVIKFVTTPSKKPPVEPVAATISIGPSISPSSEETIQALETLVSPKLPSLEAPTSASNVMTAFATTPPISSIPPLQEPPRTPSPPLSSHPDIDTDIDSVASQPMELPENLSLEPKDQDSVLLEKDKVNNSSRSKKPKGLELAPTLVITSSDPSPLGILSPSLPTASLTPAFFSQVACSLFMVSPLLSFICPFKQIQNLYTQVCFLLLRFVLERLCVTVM
Method in brief: as §1

ETV2 = target: T4, ETV2 (Homo sapiens, UniProt O00321 1-342); conditions: protein: recombinant; tags: N-terminal GST; dsDNA, one strand shown
T4 sequence: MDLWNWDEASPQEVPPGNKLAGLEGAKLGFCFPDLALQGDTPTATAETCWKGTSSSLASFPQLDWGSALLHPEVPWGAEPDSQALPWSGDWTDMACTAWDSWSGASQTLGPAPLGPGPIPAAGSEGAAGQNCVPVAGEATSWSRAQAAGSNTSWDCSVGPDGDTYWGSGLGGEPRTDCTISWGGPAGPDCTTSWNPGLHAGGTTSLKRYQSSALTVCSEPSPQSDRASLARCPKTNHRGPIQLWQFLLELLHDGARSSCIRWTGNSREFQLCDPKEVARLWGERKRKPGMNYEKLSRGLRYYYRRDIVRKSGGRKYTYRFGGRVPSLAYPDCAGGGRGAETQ
Method in brief: as §1

ELF3 = target: T5, ELF3 (Homo sapiens, UniProt P78545 1-371); conditions: protein: recombinant; tags: N-terminal GST; dsDNA, one strand shown
T5 sequence: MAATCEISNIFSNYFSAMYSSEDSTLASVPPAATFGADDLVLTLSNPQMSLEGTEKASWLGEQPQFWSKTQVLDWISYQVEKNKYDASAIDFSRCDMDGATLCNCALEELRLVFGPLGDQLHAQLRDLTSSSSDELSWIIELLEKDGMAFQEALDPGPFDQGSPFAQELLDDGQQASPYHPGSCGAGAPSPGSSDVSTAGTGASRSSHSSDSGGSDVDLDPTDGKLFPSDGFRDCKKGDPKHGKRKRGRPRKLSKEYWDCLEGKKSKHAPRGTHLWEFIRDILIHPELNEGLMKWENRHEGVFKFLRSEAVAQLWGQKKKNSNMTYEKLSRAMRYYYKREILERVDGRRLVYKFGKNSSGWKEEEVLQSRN
Method in brief: as §1

CRX = CRX (Homo sapiens, UniProt O43186 1-299); conditions: protein: recombinant; tags: N-terminal GST; dsDNA, one strand shown
CRX, sequence (O43186 whole entry): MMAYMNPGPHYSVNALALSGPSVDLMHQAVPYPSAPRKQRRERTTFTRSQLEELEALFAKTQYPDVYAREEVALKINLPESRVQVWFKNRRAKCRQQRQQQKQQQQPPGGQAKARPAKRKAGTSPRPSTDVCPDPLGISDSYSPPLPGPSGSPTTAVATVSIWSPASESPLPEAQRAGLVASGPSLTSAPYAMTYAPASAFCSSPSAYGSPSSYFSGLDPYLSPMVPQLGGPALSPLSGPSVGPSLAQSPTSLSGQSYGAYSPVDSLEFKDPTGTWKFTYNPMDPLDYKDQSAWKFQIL
Method in brief: as §1

ETV1 = ETV1 (Homo sapiens, UniProt P50549 1-477); conditions: protein: recombinant; tags: N-terminal GST; dsDNA, one strand shown
ETV1, sequence (P50549 whole entry): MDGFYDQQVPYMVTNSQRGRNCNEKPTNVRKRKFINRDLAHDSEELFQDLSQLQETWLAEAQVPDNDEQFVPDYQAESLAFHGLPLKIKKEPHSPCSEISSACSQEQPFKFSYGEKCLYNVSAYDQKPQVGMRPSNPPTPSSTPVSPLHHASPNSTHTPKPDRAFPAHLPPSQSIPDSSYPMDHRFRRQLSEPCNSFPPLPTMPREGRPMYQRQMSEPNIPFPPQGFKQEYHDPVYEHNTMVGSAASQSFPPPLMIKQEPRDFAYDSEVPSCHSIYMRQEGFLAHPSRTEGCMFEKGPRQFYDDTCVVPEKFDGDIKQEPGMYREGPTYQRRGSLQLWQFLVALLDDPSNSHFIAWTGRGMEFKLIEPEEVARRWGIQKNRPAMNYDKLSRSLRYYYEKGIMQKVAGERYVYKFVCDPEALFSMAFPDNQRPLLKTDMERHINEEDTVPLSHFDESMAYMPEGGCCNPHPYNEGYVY
Method in brief: as §1

Question: How did the binding signal (FEV) turn out when ACTATA was run?
Answer: The binding signal was 1.29 fold enrichment (6-mer frequency, TF over GST control).

Question: What about the binding signal (ETV5) of the same sequence?
Answer: The binding signal was 1.33 fold enrichment (6-mer frequency, TF over GST control).

Question: And the binding signal (HSF1)?
Answer: The binding signal was 1.26 fold enrichment (6-mer frequency, TF over GST control).

Question: What about the binding signal (SPIC) of the same sequence?
Answer: The binding signal was 1.26 fold enrichment (6-mer frequency, TF over GST control).

Question: What about the binding signal (ELF4) of the same sequence?
Answer: Its binding signal is 1.3 fold enrichment (6-mer frequency, TF over GST control).

Question: What about the binding signal (ELK4) of the same sequence?
Answer: The binding signal was 1.42 fold enrichment (6-mer frequency, TF over GST control).

Question: And the binding signal (ETV2)?
Answer: Its binding signal is 1.3 fold enrichment (6-mer frequency, TF over GST control).

Question: And the binding signal (ELF3)?
Answer: The binding signal was 1.38 fold enrichment (6-mer frequency, TF over GST control).

Question: What about the binding signal (CRX) of the same sequence?
Answer: The binding signal was 1.4 fold enrichment (6-mer frequency, TF over GST control).

Question: What about the binding signal (ETV1) of the same sequence?
Answer: The binding signal was 1.26 fold enrichment (6-mer frequency, TF over GST control).
